Source: PubChem BioAssay (Tox21)
Several values for one entry are separate records, joined by “and”; a condition that tells them apart may be missing. Equal entries are not always repeated. Results filed as inconclusive are left out. Activity calls are given as the source filed them. The call rests on the fitted dose curve; in most records, active means well fitted inhibition curve with a large enough effect in the repeat runs; inconclusive means weak or mixed curves; inactive means no such curve, though single readings can be large or run the other way.

Test: qHTS assay to identify small molecule antagonists of the thyroid receptor (TR) signaling pathway (AID 743065); further: nearly all actives have a fitted effect of over 55% in size
Details: GH3.TRE-Luc, T3-stimulated luciferase inhibition, 23.5 h; series mostly up to 70.3 µM; activity, negative = inhibition: at the top concentration
Source text: U.S. Tox21 Program National Center for Advancing Translational Sciences [NCATS] NIH Chemical Genomics Center [NCGC] U.S. Environmental Protection Agency [EPA] National Institutes of Environmental Health Sciences [NIEHS] National Toxicology Program [NTP] U.S. Food and Drug Administration [FDA] Tox21 Assay Overview: Thyroid receptor (TR), a nuclear hormone receptor, plays an important role in development, proliferation, differentiation, metabolism, brain function, and cardiovascular system. […] To profile the Tox21 10K compound library in TR signaling, a cell-based GH3-TRE-Luc assay (GH3.TRE-Luc cell line, developed by the laboratory of Dr. Albertinka J. Murk, Wageningen University) was used to measure the inhibition of TR. GH3 (rat pituitary tumor) cells stably expressing a TR activity sensor consisting of two TR response elements and a luciferase reporter gene.
Tox21 Assay Protocol Summary: GH3.TRE-Luc cells were dispensed at 1500 cells/4 uL/well into 1536-well white solid bottom plates using a Multidrop Combi dispenser (Thermo Fisher Scientific Inc., Waltham, MA). After the assay plates were incubated at 37 C for 4 hours, 23 nL of library compound or DMSO controls was transferred to the assay plates by a pintool station (Kalypsys, San Diego, CA), followed by addition of 1 ul of T3 (1 nM, final concentration in the wells) to stimulate TR transactivation. The assay plates were incubated at 37 C for 23.5 h, and then 1 uL of CellTiter-Fluor reagent (Promega, Madision, WI) of measuring cytotoxicity was added to each well using a Bioraptr Flying Reagent Dispenser (FRD) workstation (Beckman Coulter, Indianapolis, IN, USA). The plates were incubated at 37 C and 5% CO2 for additional 30 min, and fluorescence intensity was measured by a ViewLux plate reader (PerkinElmer, Shelton, CT). For measuring luciferase reporter gene activity, 4 uL of ONE-Glo Luciferase Assay reagent (Promega) was added to each well using a Bioraptr FRD (Beckman Coulter), followed by 30 min incubation at room temperature. The luminescence intensity of plates was recorded by a ViewLux plate reader (PerkinElmer, Shelton, CT).
On the % scale 0 is the no-effect control and ±100 the full control effect; potency means the concentration at half of the fitted maximal effect.

SMILES	activity, negative = inhibition	Potency
CC1CCCC1	-8.66% (inactive)	
O=C(NC(=O)c1c(F)cccc1F)Nc1ccc(Oc2ccc(C(F)(F)F)cc2Cl)cc1F		38.6 µM (active)
BrCCCBr	6.72% [at 95 µM] (inactive)	
N#Cc1c2ccccc2cc2ccccc12	1.9% (inactive)	
Nc1ccccc1-c1ccccc1	-9.02% (inactive)	
c1csc(-c2ccc(-c3cccs3)s2)c1	11.4% (inactive)	
O=[N+]([O-])c1ccc(CCl)cc1	-0.196% (inactive)	
COC(=O)C(C)N(C(=O)c1ccco1)c1c(C)cccc1C (stereo not given)	-3.23% (inactive)	
CCC[CH2][Sn]([CH2]CCC)([O]C(C)=O)[O]C(C)=O		3.89 µM (active)
[F][Sn]([c]1ccccc1)([c]1ccccc1)[c]1ccccc1		0.386 µM (active)
COP(=O)(OC)O/C(=C\Cl)c1cc(Cl)c(Cl)cc1Cl		27.3 µM (active)
COc1ccc2c(c1OC)C(=O)O[C@@H]2[C@H]1c2cc3c(cc2CCN1C)OCO3	0.0515% (inactive)	
O=C(N[C@H]1N=C(c2ccccc2F)c2cccc3c2N(CC3)C1=O)c1cc2ccccc2[nH]1		5.96 µM (active)
CN1C(=O)[C@@H](NC(=O)c2cc3ccccc3[nH]2)N=C(c2ccccc2)c2ccccc21		5.96 µM (active)
CC(Cc1ccc(O)cc1)NCC(O)c1cc(O)cc(O)c1 (stereo not given)	0.431% (inactive)	
CN1CCc2cc3c(cc2C1O)OCO3 (stereo not given)	-4.28% [at 95 µM] (inactive)	
COC(=O)N(OC)c1ccccc1COc1ccn(-c2ccc(Cl)cc2)n1		0.137 µM (active)
C=CC(=O)[O][Sn]([CH2]CCC)([CH2]CCC)[CH2]CCC		0.611 µM (active)
CCNS(=O)(=O)C(F)(F)C(F)(F)C(F)(F)C(F)(F)C(F)(F)C(F)(F)C(F)(F)C(F)(F)F	-0.0263% (inactive)	
CN(C)c1ccc(N)cc1		47.4 µM (active)

SMILES	activity, negative = inhibition	Potency
O=[N+]([O-])c1ccc(Cl)c(Cl)c1Cl	-7.04% (inactive)	
CNN	-14% [at 95 µM] (inactive)	
C=CC(=C)C	-17.8% (inactive)	
C=Cc1cccc(CCl)c1	-15% [at 95 µM] (inactive)	
CCN(CC)CCN1C(=O)CN=C(c2ccccc2F)c2cc(Cl)ccc21		23.7 µM (active)
CCOC(=O)Cc1ccccc1	0.798% (inactive)	
CC(C)C(Nc1ccc(C(F)(F)F)cc1Cl)C(=O)OC(C#N)c1cccc(Oc2ccccc2)c1 (stereo not given)	-4.88% [at 95 µM] (inactive)	
N#CCCl	2.32% [at 95 µM] (inactive)	
CNC(=O)O/N=C(\C)C(C)S(C)(=O)=O (stereo not given)	1.53% [at 920 µM] (inactive)	
ClSC(Cl)(Cl)Cl	26.4% (inactive)	
CNC(=O)CSP(=O)(OC)OC	1.91% (inactive)	
O=S1OCC2C(CO1)C1(Cl)C(Cl)=C(Cl)C2(Cl)C1(Cl)Cl (stereo not given)		61.2 µM (active) and 61.1 µM (active)
CCC1(CC)C(=O)N=C(O)NC1=O	0.216% (inactive)	
CC[C@]1(O)CC[C@H]2[C@@H]3CCC4=CCCC[C@@H]4[C@H]3CC[C@@]21C		8.41 µM (active)
CN/C(=N\[N+](=O)[O-])NCc1cnc(Cl)s1	-3.59% (inactive)	
C=CCOC(=O)c1ccccc1N	0% [at 95 µM] (inactive)	
CCCCC/C=C\C/C=C\C/C=C\C/C=C\CCCC(=O)NCC(=O)O	6.65% [at 8.44 µM] (inactive)	
CC(O)C(=O)[O][Hg][c]1ccccc1 (stereo not given)		0.344 µM (active)
CSSC	3.17% [at 95 µM] (inactive)	
[O]=[Cr][O][Cr]=[O]	-0.122% [at 95 µM] (inactive)	
